Assay outcomes: PubChem, National Center for Advancing Translational Sciences (NCATS)
NTMT1 inhibitor: blocks human N-terminal methyltransferase 1 activity; Q9BV86; NTMT1 MTase-Glo SAH luminescence, purified enzyme; Potency, µM (titrated, usually from 114 µM), without a hit: top-dose activity change, negative = inhibition, hits mostly inhibitors; 59,000 compounds, 2.5% hits; AID 1645870;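 note: potency is the fitted concentration of half-maximal effect; plate controls were DMSO vehicle for no effect and no enzyme for full effect; nearly all actives have a fitted effect of over 65% in size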
HTT prom inh: inhibits huntingtin promoter activity; HEK293 HTT promoter firefly luciferase reporter, 24 h; Potency, µM (top dose mostly 57.5 µM), for inactives: at the highest dose activity change, negative = inhibition, usual class: inhibitors; 48,000 compounds, 0.93% hits; note: potency is the fitted concentration of half-maximal effect; nearly all actives have a fitted effect of over 50% in size
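Firefly luciferase signal from promoter-reporter HEK293 cells was scaled between vehicle (0%) and zero RLU (-100%). Compounds were tested at final concentrations of up to 57.5 uM over 24 h at 37 degrees C. PTC124 at 50 uM final served as control inhibitor.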
HTT-AS promoter: HTT-AS promoter activation; HEK293 HTT-AS promoter firefly luciferase reporter, 24 h; response scale: percent change from vehicle, -100% = no light; Potency, µM (series often up to 57.5 µM), inactives show at the highest dose activity change, positive = activation, most hits filed as activators; 48,000 compounds, 0.24% hits; AID 1508624; note: potency is the fitted concentration of half-maximal effect; nearly all actives have a fitted effect of over 55% in size
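HEK293 cells carrying firefly luciferase reporters were seeded at 2,500 per well in Opti-MEM and cultured for 24 h. They were then treated with compounds at up to 57.5 uM final for 24 h at 37 degrees C before Dual-Glo luminescence readout.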
B2AR arrestin ag: beta-arrestin recruitment by human beta2-adrenergic receptor ligands | P07550 | HTLA Tango cells, beta-arrestin recruitment, luciferase luminescence, 18 h | Potency, µM (titrated, usually from 46.1 µM), actives largely listed as activators | 44,000 tested, under 10 active;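 note: potency is the fitted concentration of half-maximal effect; 0% = DMSO and full agonism = EC100 isoproterenol or metaproterenol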
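Ligand-induced beta-arrestin recruitment to recombinant beta2-AR is measured via a tTA-driven luciferase reporter in Tango cells after 18 hr compound exposure at 37 degrees C. Concentrations span up to 46 microM.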
TSG101-PTAP inh: blocks PTAP binding to human TSG101, validation | Q99816 | Fluorescence polarization, FITC-PTAP peptide/Tsg101, 20 min | Potency, µM (doses to about 115 µM), hits mostly inhibitors | 44,000 tested, under 10 active | AID 1347069; note: potency is the fitted concentration of half-maximal effect; 0% is about no effect
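FITC-labeled PTAP peptide (50 nM final) binding to Tsg101 binding domain (10 uM final) read by fluorescence polarization after 20 min at r.t. in HEPES pH 7.5 buffer. Actives by CRC class, <25 µM.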
GALK inh: inhibits human galactokinase. P51570. recombinant GALK, Kinase-Glo ATP luminescence, 1 h. Potency, µM (top dose mostly 57.5 µM), inactives show at the highest dose activity, negative = inhibition, most hits filed as inhibitors. 44,000 tested, under 10 active. AID 1347072;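 note: plate controls were full GALK reaction for no effect and reaction lacking GALK for full effect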
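5 nM GALK with 35 µM ATP and 100 µM galactose in HEPES pH 8.0, MgCl2, NaCl, DTT, BSA; 1 h RT reaction, remaining ATP detected by Kinase-Glo Plus luminescence after 10 min; qHTS concentration series.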
Sfp qHTS opt: inhibits purified B. subtilis Sfp PPTase. Potency, µM (series often up to 114 µM), for inactives: at the top dose activity change, negative = inhibition, hits mostly inhibitors. purified Sfp PPTase enzyme activity, qHTS. 230 compounds, 78% hits. shares compounds with NTMT1 inhibitor
HM489 growth: B. subtilis HM489 growth inhibition; B. subtilis HM489 (acpS-) growth, BacTiter-Glo, 5 h; shares compounds with NTMT1 inhibitor; Potency, µM (highest dose often 114 µM), inactives show at the top dose activity change, negative = inhibition, most hits filed as inhibitors; 220 compounds, 50% hits; AID 540353
Sfp PPTase gel: Sfp PPTase inhibition, gel-based detection | shares compounds with NTMT1 inhibitor | purified Sfp PPTase, gel-based product detection | Potency, µM (titrated, usually from 250 µM), for inactives: at the top dose activity change, negative = inhibition, most hits filed as inhibitors | 220 compounds, 54% hits
Sfp inh SAR2: inhibitors of Bacillus subtilis Sfp PPTase, SAR round 2; Potency, µM (series often up to 57.1 µM), without a hit: at the highest dose activity change, negative = inhibition, hits mostly inhibitors; 230 compounds, 87% hits; AID 602370; shares compounds with NTMT1 inhibitor; purified Sfp enzyme, PPTase activity, qHTS
HSD17B4 inh: HSD17B4 (human) inhibition, HPGD counter-screen. shares compounds with NTMT1 inhibitor. purified HSD17B4, estradiol/NAD+, NADH fluorescence. Potency, µM (series often up to 57.1 µM), inactives show at the highest dose activity change, negative = inhibition, usual class: inhibitors. 230 compounds, 10% hits. AID 743187
Target sequence (P51659 whole entry, looked up): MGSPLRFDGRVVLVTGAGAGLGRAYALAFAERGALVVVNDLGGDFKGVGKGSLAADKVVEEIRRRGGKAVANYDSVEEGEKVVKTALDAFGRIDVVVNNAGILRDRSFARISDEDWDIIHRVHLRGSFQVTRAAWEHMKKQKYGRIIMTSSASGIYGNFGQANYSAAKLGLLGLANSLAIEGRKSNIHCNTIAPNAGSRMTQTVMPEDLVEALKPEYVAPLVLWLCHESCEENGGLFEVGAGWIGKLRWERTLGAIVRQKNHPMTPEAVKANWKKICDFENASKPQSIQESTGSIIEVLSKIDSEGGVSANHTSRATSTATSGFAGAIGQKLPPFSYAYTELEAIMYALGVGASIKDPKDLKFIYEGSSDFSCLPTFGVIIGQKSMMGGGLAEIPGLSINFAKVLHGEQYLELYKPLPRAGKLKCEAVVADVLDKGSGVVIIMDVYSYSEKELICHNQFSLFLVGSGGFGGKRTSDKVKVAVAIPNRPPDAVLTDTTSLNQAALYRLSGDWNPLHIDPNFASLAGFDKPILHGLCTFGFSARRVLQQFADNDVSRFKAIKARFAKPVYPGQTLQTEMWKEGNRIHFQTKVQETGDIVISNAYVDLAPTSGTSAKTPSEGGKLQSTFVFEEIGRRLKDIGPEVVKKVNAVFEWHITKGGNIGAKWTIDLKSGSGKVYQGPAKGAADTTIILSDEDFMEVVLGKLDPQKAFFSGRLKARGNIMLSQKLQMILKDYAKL
ALDH1A1 counter: inhibits human ALDH1A1, off-target for HPGD inhibitors; shares compounds with NTMT1 inhibitor; recombinant ALDH1A1, NADH fluorescence, propionaldehyde/NAD+; Potency, µM (series often up to 57.1 µM), inactives show at the top dose activity change, negative = inhibition, usual class: inhibitors; 230 compounds, 93% hits
NNMT counter: blocks human NNMT methyltransferase | shares compounds with NTMT1 inhibitor | Potency, µM (top dose mostly 57.1 µM), inactives show at the top dose activity, negative = inhibition, usual class: inhibitors | NNMT MTase-Glo luminescence, SAH detection | 120 compounds, 10% hits | AID 1645878
An asterisk follows results filed as active; [ ] = remark or other dose. The entries come from a sample that favours hits as a whole. Calls come from the whole dose curve; as a rule, active = well fitted curve in the direction sought with a large enough effect; inconclusive = small, poorly fitted or top-dose-only effect, or another doubt; inactive = no such curve, though single readings can be large; an effect the other way counts as inactive or inconclusive.

How did Cc1cncc(NC(=S)N2CCN(c3cccc(C(F)(F)F)c3)CC2)c1 do in these assays?
NTMT1 inhibitor: inconclusive; Sfp qHTS opt: inconclusive; HM489 growth: -13.5%; Sfp PPTase gel: inconclusive; Sfp inh SAR2: inconclusive; HSD17B4 inh: -29.8%; ALDH1A1 counter: -113.5%

Results for O=C1CCCC2=C1C(c1[nH]ncc1Br)N=C(Nc1nc3ccccc3o1)N2 (stereo not given) ?
NTMT1 inhibitor: 1.9%

What do the screens show for `Cc1cc(C)nc(NC(=S)N2CCN(c3ccc4c(c3)OCO4)CC2)c1`?
NTMT1 inhibitor: 28.2µM*; Sfp qHTS opt: 9.37µM*; HM489 growth: 6.3%; Sfp PPTase gel: 0.631µM*; Sfp inh SAR2: 14.5µM*; HSD17B4 inh: inconclusive; ALDH1A1 counter: 4.29µM*

What do the screens show for `Cc1ccc(-c2nccc(=O)n2CC(=O)N(C)C(C)c2ccco2)cc1` (stereo not given)?
NTMT1 inhibitor: -2.9%

How did Cc1cnc(-c2ccccc2CO)nc1NCC1CCN(c2cccnc2)CC1 do in these assays?
NTMT1 inhibitor: 7.6%

How did O=C(O)c1cc(N(Cc2ccc(C3CCCCC3)cc2)C(=O)c2ccc(Oc3ccccc3)cc2)ccc1O do in these assays?
NTMT1 inhibitor: 31.6µM*; NNMT counter: -19.3%
